HT1080 IDH1KD tx: toxicity to HT-1080 IDH1 knockdown cells (counter line); HT-1080 IDH1 knockdown viability, ATP luminescence, 48 h; Potency, µM (highest dose often 46.1 µM), most hits filed as cytotoxic; 360,000 tested, 2% active; AID 686971
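HT-1080-IDH1KD cells (IDH1 knocked down), 750/well in RPMI with 5% FBS, treated with compound 48 h at 37 degrees C. Viability by CellTiter-Glo luminescence, normalised to DMSO and no-cell wells; concentration-response curves classed.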
DT40 TDP1 no CPT: qHTS for Inhibitors of human tyrosyl-DNA phosphodiesterase 1 (TDP1): qHTS in cells in absence of CPT | Potency, µM (top dose mostly 46.2 µM), hits mostly inhibitors | 420,000 tested, 15% active | DT40 Tdp1-/- hTDP1 cells, no CPT, ATP luminescence, 48 h; note: nearly all actives have a fitted effect of over 55% in size
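Growth of hTDP1-complemented DT40 Tdp1-knockout cells is measured by ATP luminescence after at least 48 hr compound exposure at 37 °C, with DMSO substituting for the 20 nM CPT used in the parallel screen.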
HT1080-NT tox: kills 2HG-producing HT-1080-NT fibrosarcoma cells | 360,000 tested, 1.6% active | HT-1080-NT fibrosarcoma viability, CellTiter-Glo ATP luminescence, 48 h | Potency, µM (series often up to 46.1 µM), hits mostly cytotoxic;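 note: NT is the 2HG producing partner of a matched IDH1 knockdown line; nearly all actives have a fitted effect of over 55% in size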
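Read-out is CellTiter-Glo luminescence after 10 minutes at room temperature, following 48 hours' compound treatment of HT-1080-NT cells (750 cells/well, RPMI, 5% FBS, 37 degrees C).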
TDP1 cell CPT: DT40-hTDP1 cell growth loss with CPT | chicken DT40 Tdp1-/-;hTDP1 cells + 20 nM CPT, ATP luminescence, 48 h | Potency, µM (highest dose often 46.2 µM), hits mostly inhibitors | 420,000 tested, 12% active | AID 686979; note: nearly all actives have a fitted effect of over 55% in size
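Chicken DT40 Tdp1-/- cells complemented with human TDP1, 400 cells/well, exposed to compounds plus 20 nM camptothecin for at least 48 h at 37 C; viability read as ATP content by CellTiter-Glo luminescence.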
IL-1B inflam inh: inhibitors of inflammasome signaling (IL-1 beta secretion) | activity change, % at 57.5 µM | THP-1 LPS/ATP IL-1B secretion, AlphaLISA, 16 h; stronger effect = lower value | 360,000 tested, 4.7% active; in the data active = activity change below about -50%; inconclusive = mostly about -30% to -49%
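Secreted IL-1B measured by AlphaLISA bead assay after 16 h compound exposure of THP-1 cells; compounds (final up to 57.5 uM) added 1 h before LPS (250 ng/mL) and ATP (1.25 mM) stimulation; lower signal means less secretion.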
Large screens that a line does not name were inactive. Compounds with a hit are over-represented: about 19% of the library has one in this group of screens. Unless noted, calls come from the whole dose curve; as a rule, active = well fitted curve in the direction sought with a large enough effect; inconclusive = small, poorly fitted or top-dose-only effect, or another doubt; inactive = no such curve, though single readings can be large; an effect the other way counts as inactive or inconclusive.

CCn1c2ccccc2c2nnc(SCC(=O)N3CC(C)OC(C)C3)nc21 (centres undefined)	DT40 TDP1 no CPT 16.4µM, TDP1 cell CPT inconclusive
Cc1ccc(-c2nn(-c3ccccc3)cc2C2SCC(=O)N2Cc2ccccc2)o1 (centres undefined)	DT40 TDP1 no CPT 8.2µM, TDP1 cell CPT 13µM, IL-1B inflam inh -68.5
Cc1ccc(C(C(=O)NCc2ccco2)N(C(=O)CNC(=O)c2cccs2)c2c(C)cc(C)cc2C)cc1 (centres undefined)	DT40 TDP1 no CPT 10µM, TDP1 cell CPT 10µM
COc1ccccc1Nc1nn2c(=O)c3ccc(C(=O)NCc4ccc(F)cc4)cc3nc2s1	DT40 TDP1 no CPT 2.31µM, TDP1 cell CPT 3.66µM (no result: HT1080 IDH1KD tx, HT1080-NT tox, IL-1B inflam inh)
N#C/C(=C\c1c(F)cccc1Cl)S(=O)(=O)c1ccccn1	none
CCC(=O)NC(=S)Nc1ccc(NC(=O)c2ccc(Br)o2)cc1	DT40 TDP1 no CPT inconclusive, IL-1B inflam inh -54.3
Cc1ccc(C2=NOC(C)(c3nnc(Cc4ccccc4)o3)C2)cc1 (centres undefined)	none
CN(C)CCNC(=O)C1Cc2c(-c3ccccc3Oc3ccccc3)ccnc2O1 (centres undefined)	HT1080 IDH1KD tx 23µM, DT40 TDP1 no CPT 18µM, HT1080-NT tox inconclusive, TDP1 cell CPT 29µM
CCCn1c(=O)c(C(=O)OCC)c(O)c2cc(Br)ccc21	none
O=C(CSc1nnc(-c2ccco2)o1)c1ccccc1Cl	none
CS(=O)(=O)c1ccc(NC(=O)C2CCCN(C(=O)c3ccc(Cl)cc3)C2)cc1 (centres undefined)	DT40 TDP1 no CPT inconclusive
CC(C)CCC1CC(CSC(=N)N)OC1=O (centres undefined)	DT40 TDP1 no CPT 23µM, TDP1 cell CPT inconclusive
COc1ccc(NS(=O)(=O)c2ccc(C)c(C(=O)N3CCN(Cc4cc(OC)ccc4OC)CC3)c2)cc1	DT40 TDP1 no CPT 23.1µM, TDP1 cell CPT 20.6µM
CC1Cc2ccccc2C[N+]1(C)CC(=O)c1ccc(I)cc1 (centres undefined)	DT40 TDP1 no CPT 14µM, TDP1 cell CPT 10µM (no result: HT1080 IDH1KD tx, HT1080-NT tox, IL-1B inflam inh)
O=C(N/N=C/c1ccccn1)c1cc(-c2ccc(Cl)cc2)nc2ccccc12	DT40 TDP1 no CPT 8.2µM, TDP1 cell CPT 3.26µM, IL-1B inflam inh -102.5
NC(c1ccccc1)c1csc(NC(=O)NCCc2ccccc2)n1 (centres undefined)	HT1080 IDH1KD tx inconclusive, DT40 TDP1 no CPT inconclusive, HT1080-NT tox inconclusive, TDP1 cell CPT inconclusive, IL-1B inflam inh -62.9
Cc1ccc(/C=N/NC(=O)COc2ccc(Cl)c(C)c2)o1	none
Cc1ccc2nc(-c3ccsc3)c(NC3CCCC3)n2c1	DT40 TDP1 no CPT 13µM, TDP1 cell CPT 10µM
COC(=O)[C@@]1(Cc2ccc(F)cc2)[C@H]2c3cc(C(=O)N4CCCC4)n(Cc4cc(F)cc5c4OCOC5)c3C[C@H]2CN1C(=O)c1ccccc1	HT1080 IDH1KD tx inconclusive, DT40 TDP1 no CPT inconclusive, HT1080-NT tox inconclusive, TDP1 cell CPT inconclusive
COc1ccc(N2CCN(C(=O)c3cccc(Cn4cc(Cl)cn4)c3)CC2)cc1	DT40 TDP1 no CPT 23µM, TDP1 cell CPT inconclusive
COc1ccc2c(C=O)c[nH]c2c1	none
COC(=O)C1(C)CCCC2(C)c3cc(OC)ccc3C(=O)C(Br)C12 (centres undefined)	DT40 TDP1 no CPT 6.5µM, TDP1 cell CPT 12µM
CNC(=O)/C(C#N)=C/c1c(N(Cc2ccccc2)Cc2ccccc2)nc2c(C)cccn2c1=O	HT1080 IDH1KD tx inconclusive, DT40 TDP1 no CPT inconclusive, HT1080-NT tox 18µM, TDP1 cell CPT inconclusive, IL-1B inflam inh inconclusive
Cc1cc(C)n2nc3nc(N4CCCCC4)nc(-c4ccco4)c3c2n1	DT40 TDP1 no CPT 21µM, TDP1 cell CPT 15µM
Cc1ccc(CN2CC(C(=O)Nc3ccc(S(=O)(=O)N4CCCCC4)cc3)CC2=O)cc1 (centres undefined)	DT40 TDP1 no CPT inconclusive, TDP1 cell CPT inconclusive
CC1(c2ccc3ccccc3c2)NC(=O)N(CC(=O)N2CCN(Cc3ccccc3)CC2)C1=O (centres undefined)	DT40 TDP1 no CPT 4.61µM, HT1080-NT tox 5.8µM, TDP1 cell CPT 8.2µM, IL-1B inflam inh inconclusive
COc1ccc(-c2sc3ccc(N4CCOCC4)cc3c2C#CC(C)(C)O)cc1	DT40 TDP1 no CPT 9.2µM, TDP1 cell CPT 20.6µM
COC(=O)[C@@]1(Cc2ccc(F)cc2)[C@H]2c3cc(C(=O)N4CCCC4)n(CC4CC4)c3C[C@H]2CN1C(=O)c1ccccc1	HT1080 IDH1KD tx inconclusive, DT40 TDP1 no CPT inconclusive, HT1080-NT tox inconclusive, TDP1 cell CPT inconclusive
Cc1nc2ccccc2c(=O)n1/N=C/c1cn[nH]c1-c1ccccc1	DT40 TDP1 no CPT 15µM, TDP1 cell CPT inconclusive
CCCNS(=O)(=O)c1cc(-c2nn3c(C)nnc3c3ccccc23)ccc1C	DT40 TDP1 no CPT 18.4µM, TDP1 cell CPT inconclusive (no result: HT1080 IDH1KD tx, HT1080-NT tox, IL-1B inflam inh)
Cc1ccc(S(=O)(=O)N2CCC(=O)N(C(COCc3ccccc3)C(C)C)CC2)cc1 (centres undefined)	DT40 TDP1 no CPT inconclusive, TDP1 cell CPT inconclusive
COc1cc(NC(=O)c2ccccc2)c(OC)cc1NC(=O)Cc1ccc(Br)cc1	DT40 TDP1 no CPT inconclusive, TDP1 cell CPT inconclusive
CCN(CC)c1c([N+](=O)[O-])ncn1C	none
CC1CCc2ccccc2N1C(=N)N(C)C (centres undefined)	none
O=S(=O)(c1ccc2c(c1)OCCO2)N1CCN(c2ncnc3sccc23)CC1	HT1080 IDH1KD tx inconclusive, DT40 TDP1 no CPT 2.3µM, TDP1 cell CPT 5.2µM
CCn1cc(C(=O)NCc2ccc(OC)cc2)c(=O)c2ccc(C)nc21	none
COC(=O)[C@@]1(Cc2ccc(F)cc2)[C@H]2c3cc(C(=O)N4CCCC4)n(Cc4cc(C)n(C)n4)c3C[C@H]2CN1C(=O)c1ccccc1	DT40 TDP1 no CPT 16µM, TDP1 cell CPT 21µM
COc1cc(C(O)c2nc(-c3cc(F)cc(F)c3)cs2)ccc1F (centres undefined)	DT40 TDP1 no CPT 15µM, TDP1 cell CPT 23µM
Cc1c(Cl)cccc1NC(=S)NC1CCCC1	none
CCOc1ccccc1NC(=O)c1ccc2c(Cl)c3c(nc2c1)CCC3	none (no result: HT1080 IDH1KD tx, HT1080-NT tox, IL-1B inflam inh)
COc1ccc(C(=O)C2CCCN(C(=O)c3ccc4cc[nH]c4c3)C2)c(C)c1 (centres undefined)	DT40 TDP1 no CPT inconclusive, TDP1 cell CPT 16.4µM
Cc1ccc(C(C)C)c(OCC(=O)Nc2c(C(=O)c3ccc(F)cc3)oc3ccccc23)c1	none (no result: HT1080 IDH1KD tx, HT1080-NT tox, IL-1B inflam inh)
Cc1cc(C)c2cc(C#N)c(NCCCN)nc2c1	DT40 TDP1 no CPT 21µM, HT1080-NT tox inconclusive, TDP1 cell CPT inconclusive
CCOC(=O)COc1ccc2nsnc2c1Cl	none
C=CCN1C(=O)SC(Cc2cccc(OC)c2O)C1=O (centres undefined)	none
COCCNC(=O)C1(C)Cc2c(-c3ccc4c(c3)OCO4)ccnc2O1 (centres undefined)	HT1080 IDH1KD tx 18µM, DT40 TDP1 no CPT 8.2µM, HT1080-NT tox inconclusive, TDP1 cell CPT 12µM
COc1ccccc1NC(=O)CSc1nc2ccccc2c(=O)n1C	DT40 TDP1 no CPT 9.2µM, TDP1 cell CPT 15µM

Assay outcomes (PubChem)
